# An excerpt weighted towards active compounds, which were near 3.6% of everything screened.
# HepG2 tox-1: HepG2 cytotoxicity, counter-screen for TGF-b inhibitors | HepG2 CAGA-GFP viability, ATP luminescence, 18 h | 410,000 compounds, 0.76% hits | AID 588856 | Potency, µM (doses to about 46.1 µM), for inactives: at the highest dose activity change, negative = cytotoxicity, hits mostly cytotoxic
#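 CellTiter-Glo luminescence gave cytotoxicity after 18 hours at 37 degrees C. The cells were HepG2 CAGA-GFP in 1% FBS DMEM, stimulated with 500 pg/mL TGF-beta after compound addition. %Activity was normalised to no-cell wells (complete cell-killing) and DMSO (no toxicity), and curves were fitted and classified.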
# TGFb SMAD3 inh: blocks TGF-b signaling. HepG2 CAGA-GFP TGF-b/SMAD3 reporter, GFP fluorescence, 18 h; TGF-beta stimulated, 500 pg/mL final. 410,000 compounds, 1.2% hits. Potency, µM (series often up to 46.1 µM), for the others: at the highest dose activity, negative = inhibition, hits mostly inhibitors; also: % is scaled to controls: 0 for no effect and ±100 for the full control effect; nearly all actives have a fitted effect of over 65% in size
#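 Inhibition of TGF-beta-driven CAGA-GFP reporter expression in HEPG2 cells is measured by cellular GFP fluorescence after 18 h stimulation with 500 pg/mL recombinant TGF-beta in 1% FBS medium at 37 degrees C.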
# Nrf2 activator: activators of Nrf2 (ARE) signaling | AREc32 ARE-luciferase reporter (MCF7-derived line), luminescence, 24 h | Potency, µM (series often up to 46.1 µM), for the others: top-dose activation, actives largely listed as activators | 410,000 compounds, 0.31% hits | AID 624171; also: % of control where 0% means no effect; nearly all actives have a fitted effect of over 65% in size
#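 Cells of the AREc32 ARE-luciferase line are plated in OPTI-MEM containing 5% FBS and left overnight at 37 deg C. Compounds are pinned in, incubation continues 24 hr, and firefly luciferase signal is then measured.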
# Nrf2 inh: blocks Nrf2 signaling | A549 ARE-Fluc reporter, luciferase luminescence, 18-24 h | Potency, µM (highest dose often 46 µM), for inactives: at the top dose activity change, negative = inhibition, actives largely listed as inhibitors | 360,000 compounds, 2.1% hits | AID 504444; also: % is scaled to controls: 0 for no effect and ±100 for the full control effect; nearly all actives have a fitted effect of over 60% in size
#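 Cells were seeded and rested 2 h, then exposed to compounds for 18-24 h. CellTiter-Fluor was read first as a viability measure. BugLite was added 15 min before the final luminescent read of ARE-luciferase activity in A549 cells.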
# A549 viability: counter-screen for Nrf2 inhibitors: cytotoxicity in A549 cells; A549 ARE-Fluc cells, CellTiter-Fluor viability, 18-24 h; Potency, µM (titrated, usually from 46 µM), inactives show at the top dose activity change, negative = cytotoxicity, usual class: inhibitors; 390,000 compounds, 0.16% hits; also: % is scaled to controls: 0 for no effect and ±100 for the full control effect
#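 A549 ARE-Fluc cells in 5% FBS OPTI-MEM, 5000 cells/well, rested 2 h then exposed to compounds in concentration-response for 18-24 h at 37 °C. Viability by CellTiter-Fluor fluorescence (Ex 405/Em 525) after 30 min; luciferase luminescence (BugLite, 15 min, RT) read afterwards.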
# TGFb confirm: TGF-b pathway inhibition, cherry-pick retest; HepG2 CAGA-GFP TGF-b reporter, GFP fluorescence, 18 h; cells stimulated with TGF-beta, 500 pg/mL; shares compounds with TGFb SMAD3 inh; Potency, µM (top dose mostly 46.1 µM), inactives show top-dose activity, negative = inhibition, hits mostly inhibitors; 1,600 compounds, 63% hits; also: % is scaled to controls: 0 for no effect and ±100 for the full control effect; nearly all actives have a fitted effect of over 65% in size
# HepG2 tox-2: HepG2 cytotoxicity, TGF-b inhibitor counterscreen; shares compounds with TGFb SMAD3 inh; HepG2 CAGA-GFP viability, ATP luminescence, 18 h; cells stimulated with TGF-beta, 500 pg/mL; Potency, µM (titrated, usually from 46.1 µM), inactives show top-dose activity, negative = cytotoxicity, actives largely listed as inhibitors; 1,600 compounds, 27% hits; AID 720535; also: % is scaled to controls: 0 for no effect and ±100 for the full control effect; nearly all actives have a fitted effect of over 70% in size
# TGFb CCL64 inh: blocks TGF-b signaling in CCL64 reporter cells; 1,600 compounds, 41% hits; AID 720536; Potency, µM (titrated, usually from 46.1 µM), without a hit: at the top dose activity, negative = inhibition, usual class: inhibitors; shares compounds with TGFb SMAD3 inh; CCL64 CAGA-GFP reporter, TGF-b stimulated, GFP fluorescence, 18 h; also: nearly all actives have a fitted effect of over 65% in size
# COP TGFb inh: blocks TGF-b signaling in HepG2 COP reporter | HepG2 COP-GFP TGF-b reporter, GFP fluorescence, 18 h; cells stimulated by added recombinant TGF-beta | 1,600 compounds, 3% hits | Potency, µM (series often up to 46.1 µM), without a hit: top-dose activity, negative = inhibition, actives largely listed as inhibitors | shares compounds with TGFb SMAD3 inh | AID 720537; also: nearly all actives have a fitted effect of over 70% in size
# * marks the source's active call; other numbers are inactive results; u = inconclusive; x = not tested or not shown. Calls follow the shape of the dose curve; as a rule, active = well fitted curve in the direction sought with a large enough effect; inconclusive = small, poorly fitted or top-dose-only effect, or another doubt; inactive = no such curve, though single readings can be large; an effect the other way counts as inactive or inconclusive. Potency is read from the fitted curve at half-maximal effect.
SMILES,HepG2 tox-1,TGFb SMAD3 inh,Nrf2 activator,Nrf2 inh,A549 viability,TGFb confirm,HepG2 tox-2,TGFb CCL64 inh,COP TGFb inh
Cc1nn(-c2nccs2)c2c1C(=O)CC(C)(C)C2Br (stereo not given),-9%,11µM*,3%,u,4%,13µM*,u,u,34%
Clc1ccc(C(Cl)(Cl)Cl)c(Cl)c1,0%,-4%,0%,-16%,1%,x,x,x,x
COc1ccc(C(c2nnnn2C2CCCCC2)N2CCC3(CC2)C(=O)NCN3c2ccccc2)cc1 (stereo not given),-44%,u,0%,x,x,u,-21%,18µM*,-4%
COc1cc(O)c2c(c1)/C=C/C[C@H](O)[C@H](O)C(=O)CCC[C@H](C)OC2=O,-5%,2µM*,3%,x,x,8.2µM*,-12%,7.3µM*,u
CC(N)Cc1c[nH]c2c1ccc1ccccc12 (stereo not given),-21%,-2%,2%,4%,-6%,x,x,x,x
O=C(CCN1CC2CCC(CC2)C1)c1cccs1,-25%,13µM*,0%,-2%,1%,2.6µM*,21µM*,2.9µM*,u
O=C1NCN(c2ccccc2)C12CCN(C(c1ccccc1)c1nnnn1C1CCCC1)CC2 (stereo not given),-2%,11µM*,0%,x,x,u,2%,21µM*,3%
CCCCn1nnnc1C(c1cccc2ccccc12)N1CCC2(CC1)C(=O)NCN2c1ccccc1 (stereo not given),-5%,18µM*,-1%,x,x,15µM*,u,u,60%
c1ccc(C2c3ccccc3-n3nncc3CN2CC2CCCCC2)cc1 (stereo not given),-10%,11µM*,10%,u,6%,18µM*,u,26µM*,26%
COc1cccc(C(c2nnnn2C2CCCC2)N2CCC3(CC2)C(=O)NCN3c2ccccc2)c1OC (stereo not given),9%,u,0%,x,x,x,x,x,x
CC1(C)CN=C(Nc2ccc(F)c(F)c2)S1,17%,7%,3%,3%,6%,x,x,x,x
COc1cccc(C2(O)CCN(CC(=O)Nc3nc(C)cs3)CC2)c1,-12%,-13%,0%,-2%,7%,x,x,x,x
c1ccc2sc(C3CCNCC3)nc2c1,-1%,5%,0%,2%,4%,x,x,x,x
CC(=O)OCC12CC(OC(=O)CC(C)C)C(C)=CC1OC1C(O)C(OC(C)=O)C2(C)C12CO2 (stereo not given),-1%,-117%,-2%,0.021µM*,x,0.01µM*,x,0.0052µM*,11%
Cc1c(C=O)c2ccccc2n1Cc1ccc(F)cc1,-31%,5.6µM*,4%,20%,3%,1.3µM*,1.6µM*,10%,-4%
